Laboratory results reported in PubChem BioAssay AID1159580 (chemical genetic matrix, 2015).
In all, about 5,500 compounds went through this assay and about 2,000 (36%) were called active. Inconclusive results (about 18%) are left out. Rule as the data show it: active = normalized growth mostly below about 0.91 (no sharp cut-off); inconclusive = no clear call, values can overlap the other calls; inactive = mostly above about 0.92. This is one part of the list.

Assay: chemical genetic growth profiling, strain panel (AID 1159580);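 also: tested at 20 µM; growth read once vehicle control cultures reached saturation at 30 °C; 1 = growth at the plate median or of vehicle wells; lower values mean less growth of the strain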
Details: S. cerevisiae deletion strains, growth OD

Measured: normalized growth

CCOCN(C(=O)CCl)c1c(C)cccc1CC
inactive: locus YAL013W, strain DEP1, active compounds read low 0.995 | locus YAL021C, strain ccr4, active compounds read low 0.988 | locus YAL026C, strain drs2, active compounds read low 0.998 | locus YAL030W, strain snc1, active compounds read low 0.992 | locus YBL061C, strain skt5, active compounds read low 0.994 | locus YBR009C, strain hhf1, active compounds read low 0.994 | locus YBR021W, strain FUR4, active compounds read low 1.01 | locus YBR023C, strain chs3, active compounds read low 0.98 | locus YBR171W, strain sec66, active compounds read low 0.971 | locus YBR229C, strain ROT2, active compounds read low 0.992 | locus YBR231C, strain swc5, active compounds read low 0.989 | locus YBR279W, strain paf1, active compounds read low 0.999 | locus YCL011C, strain gbp2, active compounds read low 0.998 | locus YCL016C, strain dcc1, active compounds read low 0.991 | locus YCL029C, strain bik1, active compounds read low 0.976 | locus YCL061C, strain MRC1, active compounds read low 0.98 | locus YCL069W, strain vba3, active compounds read low 0.992 | locus YCR088W, strain abp1, active compounds read low 0.984 | locus YDL005C, strain med2, active compounds read low 0.982 | locus YDL035C, strain GPR1, active compounds read low 0.99 | locus YDL040C, strain nat1, active compounds read low 1 | locus YDL074C, strain BRE1, active compounds read low 1.03 | locus YDL101C, strain DUN1, active compounds read low 0.983 | locus YDL134C, strain PPH21, active compounds read low 0.995 | locus YDL185W, strain tfp1, active compounds read low 0.967 | locus YDL192W, strain arf1, active compounds read low 0.979 | locus YDR001C, strain nth1, active compounds read low 0.991 | locus YDR069C, strain doa4, active compounds read low 0.987 | locus YDR101C, strain arx1, active compounds read low 0.98 | locus YDR137W, strain rgp1, active compounds read low 0.975 | locus YDR150W, strain NUM1, active compounds read low 0.954 | locus YDR159W, strain sac3, active compounds read low 0.959 | locus YDR162C, strain NBP2, active compounds read low 1 | locus YDR195W, strain ref2 0.982 | locus YDR297W, strain sur2, active compounds read low 0.986 | locus YDR318W, strain mcm21, active compounds read low 0.985 | locus YDR334W, strain swr1, active compounds read low 0.986 | locus YDR335W, strain msn5, active compounds read low 0.998 | locus YDR388W, active compounds read low 0.978 | locus YDR392W, strain spt3, active compounds read low 0.975 | locus YDR502C, strain sam2, active compounds read low 0.974 | locus YEL003W, strain gim4, active compounds read low 0.996 | locus YEL037C, strain rad23, active compounds read low 0.994 | locus YEL061C, strain CIN8 (second series), active compounds read low 0.994 | locus YEL061C, strain CIN8, active compounds read low 0.991 | locus YER015W, strain faa2, active compounds read low 0.993 | locus YER016W, strain bim1, active compounds read low 0.994 | locus YER110C, active compounds read low 0.978 | locus YER111C, strain swi4, active compounds read low 0.997 | locus YER155C, strain BEM2 (second series), active compounds read low 0.972 | locus YER155C, strain BEM2, active compounds read low 0.993 | locus YER167W, strain BCK2, active compounds read low 0.995 | locus YFR010W, strain ubp6, active compounds read low 0.992 | locus YGL078C, strain dbp3, active compounds read low 0.979 | locus YGL086W, strain mad1, active compounds read low 0.983 | locus YGL167C, strain pmr1, active compounds read low 0.985 | locus YGL173C, strain kem1, active compounds read low 0.976 | locus YGL227W, strain vid30, active compounds read low 0.983 | locus YGL240W, strain doc1, active compounds read low 0.985 | locus YGL248W, strain PDE1, active compounds read low 0.981 | locus YGL253W, strain hxk2, active compounds read low 0.981 | locus YGR078C, strain PAC10, active compounds read low 1 | locus YGR135W, strain pre9, active compounds read low 0.982 | locus YGR229C, strain SMI1, active compounds read low 1.01 | locus YGR252W, strain gcn5, active compounds read low 1.04 | locus YHR013C, strain ard1, active compounds read low 0.988 | locus YHR027C, strain rpn1, active compounds read low 0.98 | locus YHR030C, strain SLT2, active compounds read low 0.982 | locus YHR079C, strain IRE1 (second series), active compounds read low 0.979 | locus YHR094C, strain hxt1, active compounds read low 0.968 | locus YHR129C, strain ARP1, active compounds read low 0.963 | locus YHR142W, strain chs7, active compounds read low 1.04 | locus YHR200W, strain rpn10, active compounds read low 0.988 | locus YIL066C, strain RNR3, active compounds read low 0.976 | locus YIL073C, strain SPO22, active compounds read low 0.856 | locus YIL125W, strain kgd1, active compounds read low 0.997 | locus YIR030C, strain dcg1, active compounds read low 0.972 | locus YJL092W, strain hpr5, active compounds read low 0.985 | locus YJL095W, strain BCK1 (second series), active compounds read low 0.996 | locus YJL095W, strain BCK1, active compounds read low 1 | locus YJL115W, strain asf1, active compounds read low 0.976 | locus YJL129C, strain trk1, active compounds read low 1.01 | locus YJL134W, strain LCB3, active compounds read low 0.987 | locus YJL154C, strain vps35, active compounds read low 0.979 | locus YJL164C, strain tpk1, active compounds read low 0.994 | locus YJL166W, strain qcr8, active compounds read low 0.991 | locus YJL168C, strain set2, active compounds read low 0.984 | locus YJL187C, strain SWE1 (second series), active compounds read low 0.979 | locus YJL187C, strain SWE1, active compounds read low 0.988
